PubChem BioAssay (NCATS)
Records with an inconclusive call do not appear. Unmarked numbers belong to inactive results. The call rests on the fitted dose curve; in most records, active means well fitted inhibition curve with a large enough effect; inconclusive means small, poorly fitted or top-dose-only effect; inactive means flat fitted curve, though single readings scatter. Square brackets hold non-standard residues; d marks the D form. Peptide text beside a SMILES is read from it. dPhe(4-Cl) = N[C@H](Cc1ccc(Cl)cc1)C(=O)O; d2Nal = N[C@H](Cc1ccc2ccccc2c1)C(=O)O; dCit = NC(=O)NCCC[C@@H](N)C(=O)O; d3Pal = N[C@H](Cc1cccnc1)C(=O)O

What follows are molecules tested against Aldehyde dehydrogenase, mitochondrial (Homo sapiens) (UniProt P05091) (assay: qHTS for Inhibitors of the Aldehyde Dehydrogenase Family (ALDH2) Primary screen (AID 2061308;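 further: plate controls were vehicle for no effect and reference inhibitor for full effect; nearly all actives have a fitted effect of over 55% in size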)). Conditions: ALDH2 enzyme inhibition qHTS, 1536-well; series mostly up to 56 µM; activity change, negative = inhibition: at the top concentration.
For C[C@@H]1CCO[C@H]2Cn3cc(C(=O)NCc4ccc(F)cc4F)c(=O)c(O)c3C(=O)N12, the “activity change, negative = inhibition” value was -9.38%.
For COc1ccccc1-c1c[nH]c2ncc(-c3cncc(C(=O)N(C)C)c3)cc12, the “activity change, negative = inhibition” value was 1.2%.
For O=C(O)c1cccc(CN2C(=O)/C(=C(\c3ccccc3)c3ccc(Cl)cc3)c3ccccc32)c1, the “activity change, negative = inhibition” value was -0.685%.
With COc1ccc(C2OCC3C(c4cc(OC)c5c(c4)OCO5)OCC23)cc1OC (stereo not drawn) the “activity change, negative = inhibition” value was -2.81% [at 28 µM].
In the case of COC1CC(O[C@H]2CC[C@@]3(C)C(=CC[C@]4(O)C3[C@H](O)[C@@H](O)[C@]3(C)[C@@H]([C@H](C)O)CC[C@@]34O)C2)OC(C)C1OC1CC(OC)C(OC2CC(OC)C(OC3OC(C)C(OC4OC(CO)C(O)C(O)C4O)C(OC)C3O)C(C)O2)C(C)O1 (stereo partly drawn), the “activity change, negative = inhibition” value was -2.4% [at 16.9 µM].
COC(=O)/C=C/c1ccc(O[C@@H]2O[C@H](CO)[C@@H](O)[C@H](O)[C@H]2O)cc1 was tested, and the “activity change, negative = inhibition” value was 17.6%.
For C=C1C(OC2OCC(O)C(O)C2O)CC2C(C)(C)C(O)CCC2(C)C1CC/C(C)=C\CO (stereo not drawn), the “activity change, negative = inhibition” value was 2.03% [at 28 µM].
In the case of COC(=O)C(C)C1CCC2(C)C(=O)C=CC(C)(O)C2C1O (stereo not drawn), the “activity change, negative = inhibition” value was 9.57%.
In the case of CCC(C)/C=C(C)/C=C/c1cc2c(cn1)C(=O)C(C)(OC(C)=O)C(O)=C2Cl (stereo not drawn), the “activity change, negative = inhibition” value was -10.2%.
In the case of CC(=O)O[C@H]1[C@H](O[C@H]2[C@@H]3C=CO[C@@H](O[C@@H]4O[C@H](CO)[C@@H](O)[C@H](O)[C@H]4O)[C@@H]3[C@@]3(CO)O[C@@H]23)O[C@@H](C)[C@H](OC(=O)/C=C/c2ccccc2)[C@H]1OC(=O)/C=C/c1ccccc1, the “activity change, negative = inhibition” value was 3.52% [at 16.9 µM].
With [N-]=[N+]=N[C@]1(CO)O[C@@H](n2ccc(=O)[nH]c2=O)[C@@H](O)[C@@H]1O the “activity change, negative = inhibition” value was -7.49%.
CC1(C)CC[C@]2(C(=O)O[C@@H]3O[C@H](CO)[C@@H](O)[C@H](O)[C@H]3O)CC[C@]3(C)C(=CCC4[C@@]5(C)C[C@@H](O)[C@H](O)[C@](C)(C(=O)O)C5CC[C@]43C)C2C1O (stereo partly drawn) was tested, and the “activity change, negative = inhibition” value was -0.0832% [at 16.9 µM].
For Nc1nc2c(ncn2CCC(CO)CO)c(=O)[nH]1, the “activity change, negative = inhibition” value was 12%.
With C[C@@H]1C[C@H](O)/C=C/[C@H](O)[C@@H](O)CC(=O)O1 the “activity change, negative = inhibition” value was 10.6%.
For CC(=O)O[C@@H]1[C@@H](OC(=O)/C=C/c2ccccc2)[C@@H](OC(C)=O)[C@H](O[C@H]2[C@@H]3C=CO[C@@H](O[C@@H]4O[C@H](CO)[C@@H](O)[C@H](O)[C@H]4O)[C@@H]3[C@@]3(CO)O[C@@H]23)O[C@H]1C, the “activity change, negative = inhibition” value was 2.72% [at 16.9 µM].
CC1(C)C2CC=C(COC3OC(COC4OCC(O)(CO)C4O)C(O)C(O)C3O)C1C2 (stereo not drawn) was tested, and the “activity change, negative = inhibition” value was 11.1% [at 28 µM].
CC(C)=CCC[C@](C)(O[C@@H]1O[C@H](CO[C@@H]2O[C@H](CO)[C@@H](O)[C@H](O)[C@H]2O)[C@@H](O)[C@H](O)[C@H]1O)C1CC[C@]2(C)[C@@H]1[C@H](O)CC1[C@@]3(C)CC[C@H](O[C@@H]4O[C@H](CO)[C@@H](O)[C@H](O)[C@H]4O[C@@H]4O[C@H](CO)[C@@H](O)[C@H](O)[C@H]4O)C(C)(C)[C@@H]3CC[C@]12C (stereo partly drawn) was tested, and the “activity change, negative = inhibition” value was 1.9% [at 16.9 µM].
In the case of CC(C)=CCC/C(C)=C/COCC1OC(n2ccc(=O)[nH]c2=O)C(O)C1O (stereo not drawn), the “activity change, negative = inhibition” value was -6.75%.
With O=S(=O)(O)c1ccc(Nc2ncnc3c2ncn3[C@@H]2O[C@H](CO)[C@@H](O)[C@H]2O)cc1 the “activity change, negative = inhibition” value was -6.34%.
With CC1=CC(=O)CC(C)(C)C1CCC(C)O[C@@H]1O[C@H](CO)[C@@H](O)[C@H](O)[C@H]1O (stereo partly drawn) the “activity change, negative = inhibition” value was -1.31%.
In the case of C[C@@H]1O[C@@H](O[C@H]2[C@H](OC(=O)[C@]34CCC(C)(C)C[C@H]3C3=CCC5[C@@]6(C)C[C@H](O)[C@H](O[C@@H]7O[C@H](CO)[C@@H](O)[C@H](O)[C@H]7O)[C@@](C)(CO)C6[C@H](O)C[C@@]5(C)[C@]3(C)CC4)OC[C@H](O)[C@@H]2O)[C@H](O)[C@H](O)[C@H]1O[C@@H]1OC[C@@H](O)[C@H](O[C@@H]2OC[C@](O)(CO)[C@H]2O)[C@H]1O (stereo partly drawn), the activity change, negative = inhibition was 8.31% [at 11.2 µM].
CC(=O)N[C@H](Cc1ccc2ccccc2c1)C(=O)N[C@H](Cc1ccc(Cl)cc1)C(=O)N[C@H](Cc1cccnc1)C(=O)N[C@@H](CO)C(=O)N[C@@H](Cc1ccc(O)cc1)C(=O)N[C@H](CCCNC(N)=O)C(=O)N[C@@H](CC(C)C)C(=O)N[C@@H](CCCN=C(N)N)C(=O)N1CCC[C@H]1C(=O)N[C@H](C)C(N)=O (Ac-[d2Nal][dPhe(4-Cl)][d3Pal]SY[dCit]LRP[dA]-NH2) was tested, and the “activity change, negative = inhibition” value was 5.8% [at 16.9 µM].
Nc1nc2c(nc(Sc3ccc(Cl)cc3)n2[C@@H]2O[C@@H]3COP(=O)(O)O[C@H]3[C@H]2O)c(=O)[nH]1 was tested, and the “activity change, negative = inhibition” value was -14.5%.
